Where “and” joins values, the source holds several entries; their conditions need not be identical. Identical values can stand only once. Compounds without any hit were thinned out: in the full panel of roughly 83,000, 20% have a hit.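 Treatment: one concentration, 48 hours, 96-well format. Scoring: percent growth, with anything below 10 considered active.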 Calls of active or inactive are those of the source.
Key:
Assay in all cases: NCI-60 one-dose screen, 48 h (100 = growth as untreated, 0 = no growth, -100 = all killed)
HCT-15 colon = settings: 10 µM unless noted
HT29 colon = settings: 10 µM unless noted
SNB-75 CNS = settings: 10 µM unless noted
U251 CNS = settings: 10 µM unless noted
PC-3 prostate = settings: 10 µM unless noted
SK-MEL-5 melanoma = settings: 10 µM unless noted
UACC-62 melanoma = settings: 10 µM unless noted
LOX IMVI melanoma = settings: 10 µM unless noted
SK-MEL-28 melanoma = settings: 10 µM unless noted
SK-MEL-2 melanoma = settings: 10 µM unless noted
EKVX NSCLC = settings: 10 µM
SN12C renal = settings: 10 µM unless noted
UO-31 renal = settings: 10 µM unless noted
TK-10 renal = settings: 10 µM unless noted
ACHN renal = settings: 10 µM unless noted
A498 renal = settings: 10 µM unless noted
CCRF-CEM leukemia = settings: 10 µM
SNB-19 CNS = settings: 10 µM unless noted
MOLT-4 leukemia = settings: 10 µM unless noted
CAKI-1 renal = settings: 10 µM unless noted

Measured: growth

CC(C)C(C)(C)c1ccc(O)cc1
inactive: HCT-15 colon 105% | HT29 colon 102% | SNB-75 CNS 97.8% | U251 CNS 102% | PC-3 prostate 93.1% | SK-MEL-5 melanoma 99.9% | UACC-62 melanoma 101% | LOX IMVI melanoma 98.4% | SK-MEL-28 melanoma 105% | SK-MEL-2 melanoma 104% | EKVX NSCLC 107% | SN12C renal 102% | UO-31 renal 98.1% | TK-10 renal 107% | ACHN renal 112% | A498 renal 102% | CCRF-CEM leukemia 105%

O=c1n(CC2CO2)c(=O)n(CC2CO2)c(=O)n1CC1CO1 (configuration not stated)
inactive: HCT-15 colon 75.9% | HT29 colon 70.3% | SNB-75 CNS 66.3% | SNB-19 CNS 83.9% | PC-3 prostate 71.4% | SK-MEL-5 melanoma 86.7% | UACC-62 melanoma 66% | LOX IMVI melanoma 54.5% | SK-MEL-28 melanoma 88.7% | SN12C renal 46.7% | UO-31 renal 38.2% | TK-10 renal 77.9% | ACHN renal 19.8% | A498 renal 88.4% | CCRF-CEM leukemia 32.5%

CC(=O)Nc1ccc(S(N)(=O)=O)cc1
inactive: HCT-15 colon 107% and 93.5% | HT29 colon 106% and 96.8% | SNB-75 CNS 107% and 92.5% | SNB-19 CNS 98.3% and 107% | PC-3 prostate 81.2% and 99.1% | SK-MEL-5 melanoma 93.2% and 101% | UACC-62 melanoma 99.8% | LOX IMVI melanoma 98% and 92.1% | SK-MEL-28 melanoma 107% and 110% | SK-MEL-2 melanoma 109% and 110% | EKVX NSCLC 102% | SN12C renal 97.5% and 102% | UO-31 renal 95.8% and 84.3% | TK-10 renal 101% | ACHN renal 103% and 93.3% | A498 renal 85.8% and 101% | CCRF-CEM leukemia 93.2% and 100% | MOLT-4 leukemia 103% and 98.8%

O=C1OC(C(O)C(O)CO)C(O)=C1O (configuration not stated)
inactive: HCT-15 colon 99.8% and 100% | HT29 colon 102% and 96.4% | SNB-75 CNS 100% and 90.4% | SNB-19 CNS 100% and 98.4% | PC-3 prostate 93.2% and 85.3% | SK-MEL-5 melanoma 97.2% and 106% | UACC-62 melanoma 103% and 99.8% | LOX IMVI melanoma 104% and 99.2% | SK-MEL-28 melanoma 118% and 107% | SK-MEL-2 melanoma 92.9% and 101% | EKVX NSCLC 110% and 99.5% | SN12C renal 107% and 101% | UO-31 renal 104% and 94.2% | TK-10 renal 124% and 100% | ACHN renal 105% and 103% | A498 renal 129% and 116% | CCRF-CEM leukemia 102% and 101% | MOLT-4 leukemia 121% and 105%

N#CC(C#N)N=Nc1cc(Cl)ccc1Cl
inactive: HCT-15 colon 101% | HT29 colon 101% | SNB-75 CNS 74.8% | SNB-19 CNS 93.6% | PC-3 prostate 106% | SK-MEL-5 melanoma 106% | UACC-62 melanoma 99.1% | LOX IMVI melanoma 109% | SK-MEL-28 melanoma 109% | SK-MEL-2 melanoma 85.6% | SN12C renal 103% | TK-10 renal 105% | ACHN renal 94.1% | A498 renal 110% | CCRF-CEM leukemia 94.7% | MOLT-4 leukemia 92.4%

Cl
inactive: HCT-15 colon 102% | HT29 colon 106% | SNB-75 CNS 96.9% | SNB-19 CNS 99.3% | PC-3 prostate 106% | SK-MEL-5 melanoma 105% | UACC-62 melanoma 105% | LOX IMVI melanoma 97% | SK-MEL-28 melanoma 136% | EKVX NSCLC 100% | SN12C renal 104% | UO-31 renal 87.1% | TK-10 renal 109% | ACHN renal 104% | A498 renal 88.1% | CCRF-CEM leukemia 106% | MOLT-4 leukemia 88.5%

O=C1c2c(O)ccc(O)c2C(=O)c2c(NCCNCCO)ccc(NCCNCCO)c21
active: HCT-15 colon -14.2% and 3.08% | HT29 colon -59.8% and -43.2% | SNB-75 CNS -90.4% | SNB-19 CNS -40.6% and -58.3% | PC-3 prostate -28% and -55.3% | SK-MEL-5 melanoma -100% | UACC-62 melanoma -91.9% and -86.7% | LOX IMVI melanoma -66.4% and -76.2% | SK-MEL-2 melanoma -87.6% and -70.5% | EKVX NSCLC -17.7% and -29.5% | SN12C renal -45.7% and -49.7% | UO-31 renal -63.5% and -53.9% | TK-10 renal -35% and -7% | ACHN renal -52.9% and -45.2% | A498 renal -80.1% | CCRF-CEM leukemia -24.9% and -30.9%

CCOC(=O)c1c(C)cc(=O)oc1C
inactive: HCT-15 colon 102% | HT29 colon 103% | SNB-75 CNS 94% | SNB-19 CNS 96.2% | PC-3 prostate 92% | SK-MEL-5 melanoma 106% | UACC-62 melanoma 95.3% | LOX IMVI melanoma 105% | SK-MEL-28 melanoma 115% | SK-MEL-2 melanoma 125% | SN12C renal 98.6% | UO-31 renal 88.9% | TK-10 renal 121% | ACHN renal 104% | CCRF-CEM leukemia 100%

CC(=O)NCC(=O)c1ccc([N+](=O)[O-])cc1
inactive: HCT-15 colon 111% | HT29 colon 107% | SNB-75 CNS 99.1% | SNB-19 CNS 103% | PC-3 prostate 98.4% | SK-MEL-5 melanoma 103% | UACC-62 melanoma 101% | LOX IMVI melanoma 95% | SK-MEL-28 melanoma 105% | SK-MEL-2 melanoma 136% | EKVX NSCLC 102% | SN12C renal 105% | UO-31 renal 80.5% | ACHN renal 103% | CAKI-1 renal 103% | A498 renal 81.2% | CCRF-CEM leukemia 99.5%

Cc1cc2ccccc2cn1
inactive: HCT-15 colon 104% and 105% | HT29 colon 109% and 102% | SNB-75 CNS 92.9% and 83.1% | SNB-19 CNS 95.3% and 97.7% | PC-3 prostate 95.3% and 96% | SK-MEL-5 melanoma 101% and 109% | UACC-62 melanoma 92.5% and 95.2% | LOX IMVI melanoma 102% and 99.7% | SK-MEL-28 melanoma 109% and 200% | SK-MEL-2 melanoma 107% | EKVX NSCLC 93% | SN12C renal 94% and 104% | UO-31 renal 83.2% and 82.6% | TK-10 renal 103% and 93.4% | ACHN renal 107% and 102% | A498 renal 100% and 197% | CCRF-CEM leukemia 102% and 120% | MOLT-4 leukemia 112% and 88.7%

O=CN1CCCCC1
inactive: HCT-15 colon 106% | HT29 colon 108% | SNB-75 CNS 94.3% | SNB-19 CNS 107% | PC-3 prostate 106% | SK-MEL-5 melanoma 100% | LOX IMVI melanoma 96.6% | SK-MEL-28 melanoma 110% | SK-MEL-2 melanoma 125% | EKVX NSCLC 94.9% | SN12C renal 104% | UO-31 renal 97.2% | TK-10 renal 125% | ACHN renal 109% | A498 renal 84.1% | CCRF-CEM leukemia 115%

CN1CNC(=O)NC1
inactive: HCT-15 colon 109% and 101% | HT29 colon 101% | SNB-75 CNS 94.8% and 110% | SNB-19 CNS 109% and 103% | PC-3 prostate 94% and 87.2% | SK-MEL-5 melanoma 113% and 95.9% | UACC-62 melanoma 111% and 107% | LOX IMVI melanoma 99.6% and 95.4% | SK-MEL-28 melanoma 113% and 118% | SK-MEL-2 melanoma 114% | EKVX NSCLC 97.3% | SN12C renal 105% and 102% | UO-31 renal 98.5% and 87.6% | TK-10 renal 112% and 115% | ACHN renal 113% and 107% | A498 renal 100% and 72.4% | CCRF-CEM leukemia 108% and 91.3% | MOLT-4 leukemia 99.9% and 85.2%

OC1COC(OCc2ccccc2)C(O)C1O (configuration not stated)
inactive: HCT-15 colon 98% | HT29 colon 111% | SNB-75 CNS 90.5% | PC-3 prostate 105% | SK-MEL-5 melanoma 101% | UACC-62 melanoma 106% | LOX IMVI melanoma 94% | SK-MEL-28 melanoma 104% | SK-MEL-2 melanoma 99% | SN12C renal 99.4% | UO-31 renal 81.9% | ACHN renal 106% | A498 renal 92.9%

C#CCOC(=O)Nc1ccccc1
inactive: HCT-15 colon 99.6% | HT29 colon 112% | SNB-75 CNS 91.2% | SNB-19 CNS 111% | PC-3 prostate 96.7% | SK-MEL-5 melanoma 103% | UACC-62 melanoma 104% | LOX IMVI melanoma 99.2% | SK-MEL-28 melanoma 103% | SK-MEL-2 melanoma 109% | EKVX NSCLC 99.1% | SN12C renal 101% | UO-31 renal 97.7% | TK-10 renal 103% | ACHN renal 114% | A498 renal 75.2% | CCRF-CEM leukemia 112% | MOLT-4 leukemia 104%

From PubChem BioAssay (NCI)
